Hit rate of the full screen: of about 320,000 compounds, about 2,100 (0.66%) were called active. Inconclusive results (about 53%) are left out. The call rests on the fitted dose curve; in most records, active means well fitted inhibition curve with a large enough effect in the signal ratio, with a control signal flat (not every such curve was filed as active); inconclusive means small, poorly fitted or top-dose-only effect, or effect the other way, or a change in a side signal; inactive means flat fitted curve, though single readings scatter; the % refers to the signal ratio. Many of the other results were omitted from the sample, so actives are more common in it than they were.
Potency means the concentration at half of the fitted maximal effect.

This experiment in a line: qHTS Assay for Lipid Storage Modulators in Drosophila S3 Cells.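 On cell number change: cells counted by Cell Tracker Red CMTPX staining in the red channel.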 To be noted: BODIPY lipid droplet fluorescence, 18-24 h, cells fed with added oleic acid; cell number change: measured here: cell count max response; series mostly up to 46.1 µM. The procedure, abridged: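 Laser-scanning cytometry quantifies lipid droplet accumulation (500–530 nm total intensity; droplet/cell object ratio) in oleic acid-fed (400 uM added) Drosophila S3 cells treated with a concentration series. 20 uM Triacsin C defined 100% inhibition.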
Turning to `O=C(COC(=O)c1cc(Cl)ccc1Cl)NCCN1C(=O)CSC1=O`, the Potency entry was “inactive” and the cell number change was -6.51%.

As for `Cc1ccc(NS(=O)(=O)c2ccc3c(c2)N(C)CCO3)cc1`, the Potency entry is “inactive” and the cell number change turned out to be 5.66%.

`COc1ccc2c(C)cc(N3CCCCCC3)nc2c1`: the Potency result was “inactive” and the cell number change was 23.5%.

For `CCCN(CCC)CCCNC(=O)c1cn(CC)c2ccc(S(=O)(=O)N3CCOCC3)cc2c1=O`, the Potency entry is “inactive” and the cell number change is 5.34%.

As to `COc1ccc(CNC(=O)CN2C(=O)NC(C)(c3cccc4ccccc34)C2=O)cc1OC` (centres undefined), the Potency was 18.4 µM (active) and the cell number change is -4.84%.

Take `CCOc1ccc(C(=O)Nc2ccccc2-c2ccccc2)cc1Cl`: the Potency entry was “inactive” and the cell number change is -2.51%.

With `CC1(C)N=C(N)N=C(N)N1c1cccc(C(=O)O)c1`, the Potency was 29.1 µM (active) and the cell number change is 9.53%.

As for `CC(NC(=O)CN(C1CCCCC1)S(C)(=O)=O)c1ccccc1` (centres undefined), the Potency result is “inactive” and the cell number change was -4.99%.

For the compound `COC(=O)c1c(NC(=O)CN2CCN(C(=O)c3ccco3)CC2)c2c(C)cccc2n1C`, the Potency result is “inactive” and the cell number change was -8.93%.

With `CN(C)S(=O)(=O)c1cc(NC(=O)COC(=O)CCc2ccccc2)ccc1Cl`, the Potency result is “inactive” and the cell number change is 11.3%.

For the compound `COc1cc(NCC(=O)Nc2cccc(S(=O)(=O)N3CCCCC3)c2)cc(OC)c1OC`, the Potency entry is “inactive” and the cell number change was -2.08%.

`COC(=O)C1=C(C)N=C2SC(C#N)=C(N)N2C1c1ccc(OC)cc1` (centres undefined): the Potency was 11.6 µM (active) and the cell number change is -10.8%.

With `CCOC(=O)CS(=O)(=O)c1ccccc1`, the Potency entry was “inactive” and the cell number change came out at 1.52%.

As for `Cc1ccc(NC(=O)c2ccc(S(=O)(=O)N3CCC(C)CC3)cc2)cc1`, the Potency entry was “inactive” and the cell number change is 29.6%.

On to `Cc1cc(C)n2ncc(C(=O)O)c2n1`, for which the Potency result was “inactive” and the cell number change is 12.3%.

In the case of `CCOC(=O)C(NC(C)=O)(Nc1ccc(F)cc1)C(F)(F)F` (centres undefined), the Potency result was “inactive” and the cell number change was -0.408%.

For `CC12CC3(C)CC(C)(C1)CC(C(=O)NC(=S)N1CCCC1)(C2)C3`, the Potency result is “inactive” and the cell number change was -0.792%.

With `COc1ccccc1-n1c(C)cc(SC)c(C(C)=O)c1=S`, the Potency result is “inactive”.

As to `CC(=O)c1ccc(S(=O)(=O)N2CCN(CC(=O)Nc3ccccc3C(=O)NC3CC3)CC2)cc1`, the Potency was 6.51 µM (active) and the cell number change was -1.96%.

On to `CC(C)CNC(=O)NC(=O)CSc1nc2ccccc2n1CC(C)C`, for which the Potency entry is “inactive”.

On to `C=CCOc1ccc(/C=N/N2C(=O)C(CC(=O)Nc3ccc(F)cc3F)SC2=NC)cc1` (centres undefined), for which the Potency is 18.4 µM (active) and the cell number change is 23%.

With `COc1cc(C(=O)NCc2nnc(SCC(=O)Nc3cc(C)cc(C)c3)o2)cc(OC)c1OC`, the Potency result was “inactive” and the cell number change is 6.53%.

Turning to `CC(C)(C)NC(=O)C(c1ccc(F)cc1)N(Cc1ccco1)C(=O)c1csnn1` (centres undefined), the Potency entry was “inactive” and the cell number change is -0.0921%.

On to `Cc1cccc(C)c1OCc1cc(C(=O)N2CCC(c3ccncc3)CC2)no1`, for which the Potency entry is “inactive” and the cell number change is -16.1%.

Consider `COc1cccc(/C=N/NC(=O)c2nc(-c3ccccc3)cc(-c3ccccc3)n2)c1`, for which the Potency was 20.6 µM (active) and the cell number change was -10.5%.

Turning to `CCCCNCc1cc2ccccc2o1`, the Potency result was “inactive” and the cell number change worked out at -14.5%.

With `COc1cccc(NC(=O)C2CCC(CNC(=O)[C@@H]3Cc4ccccc4CN3)CC2)c1` (some centres undefined), the Potency result is “inactive” and the cell number change is 0.236%.

For `COC(CNC(=O)c1ccc2nc(-c3ccccc3)c(-c3ccccc3)nc2c1)OC`, the Potency entry was “inactive” and the cell number change is -6.61%.

Take `O=C(Nc1ccccn1)c1ccc([N+](=O)[O-])o1`: the Potency was 20.6 µM (active) and the cell number change is -6.3%.

For the compound `O=C(Nn1cnc2ccccc2c1=O)c1ccccc1F`, the Potency entry was “inactive” and the cell number change is -5%.

As for `CC(NC(=O)c1ccco1)c1nc(-c2ccc(C(C)(C)C)cc2)no1` (centres undefined), the Potency result is “inactive” and the cell number change is -0.87%.

Turning to `COc1cc(OC)c(OC)cc1CN1CCCC(C(=O)N2CCCCC2)C1` (centres undefined), the Potency result was “inactive” and the cell number change is -0.267%.

With `O=C(CSc1nncs1)Nc1ccc(N2CCCCC2)cc1`, the Potency entry is “inactive” and the cell number change is -24%.

`COc1cc(OC)c(OC)cc1/C=N/n1c(C)nc2ccccc2c1=O`: the Potency result is “inactive” and the cell number change was 16.2%.

For the compound `CCOC(=S)SCC(=O)Nc1nc(-c2ccccc2)cs1`, the Potency was 23.1 µM (active) and the cell number change is -22.6%.

For `CCOC(=O)/C(=N\Nc1ccc(C(C)=O)cc1)c1csc(Nc2ccccc2)n1`, the Potency was 16.4 µM (active) and the cell number change is 17.1%.

As for `O=S(=O)(c1ccccc1)c1nc(-c2ccccc2)oc1N1CCCC1`, the Potency entry was “inactive”.

Consider `COc1ccc(S(=O)(=O)NCC2CCCN(C(=O)C=C(C)C)C2)cc1` (centres undefined), for which the Potency result was “inactive” and the cell number change is -5.61%.

As to `CC(C)C(c1nnnn1C1CCCC1)N1CCCCC1` (centres undefined), the Potency result is “inactive” and the cell number change was -26.8%.

Consider `CC(=O)Nc1ccc2oc(-c3ccccc3)nc2c1`, for which the Potency result is “inactive” and the cell number change came out at 17.7%.

`Cc1cccc(CS(=O)(=O)c2ncc(Cl)c(C(=O)Nc3c(C)cccc3C)n2)c1`: the Potency result was “inactive” and the cell number change came out at 14.9%.

As to `O=C(CN1C(=O)NC2(CCCC2)C1=O)Nc1cc(S(=O)(=O)N2CCOCC2)ccc1OCC(F)(F)F`, the Potency entry is “inactive” and the cell number change was determined as 18%.

Consider `CCCc1cc(=O)oc2c(C)c(OCC(=O)NCCCN3CCOCC3)ccc12`, for which the Potency entry is “inactive” and the cell number change was 7.37%.

`CSc1nc(SCC(=O)NC(c2ccccc2)c2ccccc2)c2c3c(sc2n1)CN(C)CC3`: the Potency entry was “inactive” and the cell number change was determined as 7.96%.

Take `Cn1c(C(=O)NCC2CCCO2)cc2c(=O)[nH]c3ccccc3c21` (centres undefined): the Potency result was “inactive” and the cell number change is 4.34%.

Take `O=C(Nc1nnc(S(=O)(=O)N2CCCCCC2)s1)c1cccc(Br)c1`: the Potency entry is “inactive” and the cell number change was 16.5%.
